# Cruzain inh Det = cruzain (T. cruzi) inhibition with detergent; purified cruzain, Z-FR-AMC fluorescence, 0.01% Triton; Potency, µM, for the others: max response, negative = inhibition, hits mostly inhibitors; 200,000 tested, 0.43% active; AID 1478;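 also: plate controls were neutral wells for no effect and buffer without enzyme for full effect; nearly all actives have a fitted effect of over 40% in size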
# Target sequence (P25779 123-467 limits assumed): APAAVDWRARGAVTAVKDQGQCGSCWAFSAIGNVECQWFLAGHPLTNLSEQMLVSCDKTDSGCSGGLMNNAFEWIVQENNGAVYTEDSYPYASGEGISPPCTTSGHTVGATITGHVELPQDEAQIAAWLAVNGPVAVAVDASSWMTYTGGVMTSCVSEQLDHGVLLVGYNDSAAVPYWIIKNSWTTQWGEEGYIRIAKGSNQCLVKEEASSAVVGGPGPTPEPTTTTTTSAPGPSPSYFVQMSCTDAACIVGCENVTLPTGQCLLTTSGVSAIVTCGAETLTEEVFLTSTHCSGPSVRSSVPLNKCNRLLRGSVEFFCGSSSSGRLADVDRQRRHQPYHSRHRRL
#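 Compounds were screened in titration against cruzain (1.5 nM) with 0.01% Triton X-100 to counter colloidal aggregation. Activity was the AMC fluorescence increase over 60 s after adding 2 uM Z-FR-AMC at pH 5.5.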
# Cruzain noTriton = cruzain (T. cruzi) inhibition without detergent. P25779. purified cruzain, Z-FR-AMC fluorescence, no detergent. Potency, µM, without a hit: max response, negative = inhibition, hits mostly inhibitors. 200,000 tested, 2.3% active. AID 1476;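 also: plate controls were enzyme without inhibitor for no effect and buffer without enzyme for full effect; nearly all actives have a fitted effect of over 40% in size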
#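 Purified cruzain at 1.5 nM, pre-incubated 15 min with compound at room temperature in 100 mM sodium acetate pH 5.5, 5 mM DTT, 0.00005% Triton X-100. Reaction started with 2 uM Z-FR-AMC; AMC fluorescence increase over 60 s gives rate.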
# * marks the source's active call; other numbers are inactive results; ? = inconclusive. A selection: hits, their analogues and other compounds. The true share with any hit is near 2.4%. Calls follow the shape of the dose curve; as a rule, active = well fitted curve in the direction sought with a large enough effect; inconclusive = small, poorly fitted or top-dose-only effect, or another doubt; inactive = no such curve, though single readings can be large; an effect the other way counts as inactive or inconclusive. Potency is read from the fitted curve at half-maximal effect.
SMILES,Cruzain inh Det,Cruzain noTriton
O=C1/C(=C/c2ccccc2)Nc2ccccc21,-4.7%,-11.0%
O=C(CCC(=O)N1CCSc2ccccc21)NCc1ccccc1Cl,-2.6%,-4.4%
Cc1cc2cc(CN(Cc3cccs3)C(c3nnnn3C(C)(C)C)C(C)C)c3nnnn3c2cc1C (stereo not drawn),-2.3%,7.94µM*
O=c1cnc2cnc(Oc3ccccc3)nc2n1C1CC1,-1.0%,-20.9%
O=C(Cn1cnc2c(cnn2-c2ccc(Cl)cc2)c1=O)NC1CCCCC1,1.7%,10µM*
CCn1c2ccccc2c2cc(NC(=O)CSc3nnc(-c4cccc(Cl)c4)o3)ccc21,6.2%,10µM*
COc1cc2oc(=O)c(CC(=O)NCCc3ccccc3F)c(C)c2cc1OC,-17.9%,-12.2%
Cc1ccc(CCNC(=O)C(C)n2nc(C)c3c(C)n(-c4ccc(C)cc4)nc3c2=O)cc1 (stereo not drawn),-3.1%,3.9%
Cc1cc(/C=C2/SC(=S)N(c3ccc([N+](=O)[O-])cc3)C2=O)c(C)n1-c1cccnc1,-11.9%,15.8µM*
COc1ccc2[nH]c3c(c2c1)CCN=C3C,-11.8%,12.6µM*
CC(CNC(=O)c1csc2c1CCCCC2)c1ccccc1 (stereo not drawn),-6.1%,5.9%
CCn1c(C(=O)NCc2ccccc2Br)cc2oc3ccccc3c21,-6.6%,?
CC(/C=C/c1ccc(N(C)C)cc1)=N\N=C(/N)SC1CC(=O)N(c2ccc(C(=O)O)cc2)C1=O (stereo not drawn),?,10µM*
CN1C(=O)C2(c3ccccc31)N(c1cccc(C(F)(F)F)c1)C(=O)CS2(=O)=O (stereo not drawn),-2.9%,5.01µM*
CC(C)c1ccc(NC(=O)c2ccc(F)c(S(=O)(=O)N3CCCC3)c2)cc1,0.7%,4.2%
COC(=O)[C@H]1C[C@@H]1[C@H](NC(=O)c1cc(C)nn1C)c1ccccc1,-3.8%,0.1%
COc1ccc(C)cc1N(C(=O)c1ccccc1F)c1nc2ccccc2s1,-5.2%,1.58µM*
Cc1oc2ncn(CC(C)C)c(=O)c2c1C(=O)N(Cc1ccccc1)C(C)C,-0.2%,4.1%
C=CC(C)=O,7.3%,0.7%
COc1cc(/C=C/c2nc(C#N)c(N3CCCCC3)o2)cc(OC)c1OC,-8.5%,21.6%
CC(C)CN(C#N)c1nc(N2CCOCC2)nc(N2CCOCC2)n1,2.5%,19.3%
COc1ccccc1CNc1cc(-c2ccccc2C)ncn1,-1.9%,-3.8%
Nc1ccc2c(c1)C/C(=C/c1ccco1)C2=O,-15.1%,?
COc1cccc(NC(=O)CSc2nnc(COc3ccc(Cl)cc3)o2)c1,-5.2%,?
C=CC(C1=CC(=O)C(OC)=CC1=O)c1ccc(O)cc1 (stereo not drawn),-2.0%,-5.6%
SMILES,Cruzain inh Det,Cruzain noTriton
O=C(CSc1nc(-c2ccccc2)c(-c2ccccc2)o1)Nc1nnc(-c2ccccc2)s1,-4.2%,10µM*
COc1ccc2c(c1)C(=O)[C@H](OC(=O)Nc1ccc(C)c(Br)c1)[C@@H](c1ccc(OC)c(Br)c1)O2,-1.4%,?
CCC(C)n1ncn(-c2ccc(N3CCN(c4ccc(OC)cc4)CC3)cc2)c1=O (stereo not drawn),5.6%,-7.9%
Cc1cccc(N=C2NC(=O)S/C2=C\c2ccco2)c1,-4.4%,?
CCCCOc1ccc(/C=C/C(=O)Nc2ccc(C(N)=O)cc2)cc1,-3.0%,15.8µM*
COc1ccc2c(c1)c1nnc(SC)nc1n2C,-4.6%,-1.3%
O=C(Nc1ccc(Br)cc1)c1nn(C23CC4CC(CC(C4)C2)C3)cc1Br,0.5%,25.1µM*
Cc1sc(NC(=O)c2ccc(OCC(C)C)cc2)c(C(N)=O)c1-c1ccc(Cl)cc1Cl,?,10µM*
COc1ccc(Cl)cc1NC(=O)Cn1cccc1,0.0%,1.9%
Nc1c(C(=O)NCCCc2ccccc2)c2nc3ccccc3nc2n1Cc1cccs1,5.8%,6.31µM*
COc1cc(NC(=O)COC(=O)C2CC2)c(C)cc1[N+](=O)[O-],-5.1%,-1.8%
O=C(N/N=C/c1ccc(OCCCF)cc1)c1cc(OCC(F)(F)F)ccc1OCC(F)(F)F,-0.1%,25.1µM*
Cc1nnc(NC(=O)CSc2nc3ccccc3o2)s1,1.6%,-12.8%
COc1ccc2c(c1)CC(C(=O)Nc1cc(Cl)ccc1C)CO2 (stereo not drawn),-2.4%,2.6%
CC1CCCN(c2ccc(/C=C(\C#N)c3nn(-c4ccccc4)c(N)c3C#N)cc2[N+](=O)[O-])C1 (stereo not drawn),-4.3%,-29.0%
COc1ccccc1/C=C/c1nc(C#N)c(N2CCN(c3ccccc3)CC2)o1,4.2%,13.1%
COc1ccc(-n2c(=O)c3c4c(sc3n(Cc3cc(C)ccc3C)c2=O)CN(C(C)=O)CC4)c(OC)c1,-6.0%,?
COc1ccc(NC(=O)CSc2nc3c(c(=O)n2-c2ccccc2OC)SCC3)cc1,-2.6%,-8.3%
CC12CCC(C(=O)N(CSC(=S)N/N=C\c3ccccc3O)C1=O)C2(C)C (stereo not drawn),-19.1%,?
CC[C@@H](Nc1ncnc2nc[nH]c12)C(=O)O,0.7%,11.3%
CC(C)c1ccccc1NC(=O)C(Cc1c[nH]c2ccccc12)NC(=O)OC(C)(C)C (stereo not drawn),-9.3%,-15.2%
COC(=O)[C@@]1(Cc2ccc(OC)cc2)[C@H]2c3cc(C(=O)N(C)C)n(Cc4cc(C)n(C)n4)c3C[C@H]2CN1C(=O)c1ccccc1,-3.0%,?
Cc1onc(-c2ccccc2)c1C(=O)NC(=S)Nc1sc2c(c1C#N)CCC(C)C2 (stereo not drawn),-6.4%,7.94µM*
Cc1c(Cl)cccc1-n1ncc(C(=O)NCCN2CCN(C)CC2)c1C1CCN(C(=O)OC(C)(C)C)CC1,0.0%,9.8%
O=C(CSc1nc2ccccc2o1)Nc1nncs1,3.5%,3.2%
SMILES,Cruzain inh Det,Cruzain noTriton
COc1ccccc1/C=C/c1nc(C#N)c(N2CCN(C)CC2)o1,-29.2%,25.1µM*
O=C(NCc1cccnc1)c1sc2cc(Cl)ccc2c1Cl,-10.6%,0.1%
CCOC(=O)c1ccccc1NC(=O)CN(c1ccccc1OC)S(=O)(=O)c1ccc(C)cc1,-0.2%,2.1%
CCN1CCN(C(=S)c2ccc(Br)cc2)CC1,4.1%,4.3%
COc1ccc(Cl)cc1N1Cc2ccccc2C1,-4.0%,25.1µM*
CCCCNC(=O)c1cc2c(=O)n3cccc(C)c3nc2n(Cc2ccccc2)c1=N,28.2µM*,?
Cc1ccc(C(c2nnnn2C2CCCC2)N2CCc3ccccc32)cc1 (stereo not drawn),-6.0%,31.6µM*
O=C(NCCCN1CCN(c2ccc(F)cc2)CC1)c1ccc2nc(Cc3ccccc3)oc2c1,-0.7%,-6.0%
COc1ccc(NC(=S)Nc2ccc(OCc3ccccc3)cc2)cc1OC,-7.8%,?
CCn1c(-c2cc(-c3cccc(OC)c3)nc3ccccc23)n[nH]c1=S,-12.7%,5.2%
Cn1c(=O)c2c(nc(CN3CCN(CCO)CC3)n2Cc2cccc3ccccc23)n(C)c1=O,7.0%,-1.8%
CC(=O)Nc1cc(C(=O)OCC(=O)c2ccccc2)ccc1C,0.6%,3.0%
Fc1ccc(COc2ccc(/C=N/n3cnnc3)cc2)cc1,-0.3%,7.2%
Cc1onc(-c2ccccc2)c1C(=O)NC(=S)Nc1sc2c(c1C#N)CCCC2,-7.6%,12.6µM*
O=C(Nc1cccc(Cl)c1)Nc1nnc(CSCCOc2ccc(Cl)cc2)s1,-3.8%,?
COc1ccc(S(=O)(=O)N2CCC(N3CCN(Cc4ccccc4)C(=O)C3=O)CC2)cc1,3.3%,3.3%
COc1ccc(COc2cc(-c3cccc(OC)c3)nc3ccc(NC(=O)c4ccc(N(C)C)cc4)cc23)cc1,-2.5%,6.31µM*

# High-throughput results from PubChem.
